Inconclusive results are not listed. Activity calls are given as the source filed them. Unless noted, the call rests on the fitted dose curve.
Key:
[1] = Nuclear factor erythroid 2-related factor 2/antioxidant responsive element (Nrf2/ARE) small molecule agonists: qHTS cell viability counter screen in human keratinocytes (AID 1919968; active means well fitted curve in the direction sought with a large enough effect in the repeat runs; an effect the other way counts as inactive or inconclusive; further: nearly all actives have a fitted effect of over 55% in size)
How it was run: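 Parallel cytotoxicity read: KeratinoSens HaCaT cells, compound treatment 23 h, viability by CellTiter-Fluor fluorescence 1 h post-reagent.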

[2] = Nuclear factor erythroid 2-related factor 2/antioxidant responsive element (Nrf2/ARE) small molecule agonists: luciferase reporter gene qHTS assay in human keratinocytes (AID 1919969); further: nearly all actives have a fitted effect of over 35% in size
[3] = molecular target: Gonadotropin-releasing hormone receptor (Homo sapiens) (UniProt P30968); test: Human gonadotropin-releasing hormone receptor (GnRHR) small molecule agonists, calcium flux assay in GnRHR-HEK293 cells (AID 1920063); further: nearly all actives have a fitted effect of over 35% in size
Sequence of Gonadotropin-releasing hormone receptor (Homo sapiens) (P30968 whole entry, looked up): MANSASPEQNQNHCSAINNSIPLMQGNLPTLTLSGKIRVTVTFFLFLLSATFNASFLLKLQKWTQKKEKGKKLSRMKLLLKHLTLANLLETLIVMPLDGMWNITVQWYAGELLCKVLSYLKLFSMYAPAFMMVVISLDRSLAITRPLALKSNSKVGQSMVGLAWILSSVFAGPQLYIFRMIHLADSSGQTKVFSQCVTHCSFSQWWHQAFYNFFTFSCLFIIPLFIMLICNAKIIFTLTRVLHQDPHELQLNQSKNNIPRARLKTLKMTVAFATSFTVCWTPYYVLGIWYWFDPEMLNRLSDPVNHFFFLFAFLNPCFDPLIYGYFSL
How it was run: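 Calcium flux, agonist mode, human GnRHR stably integrated in HEK293; dye 1 h at 37 C before compound; Ex/Em=480/540 kinetic read, 3 min; 15 concentrations, triplicate.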

[4] = molecular target: KiSS-1 receptor (Homo sapiens) (UniProt Q969F8); test: Human kisspeptin (KISS1R) small molecule agonists, calcium flux assay in KISS1R-HEK293 cells (AID 1920064; active means well fitted curve in the direction sought with a large enough effect in the repeat runs; an effect the other way counts as inactive or inconclusive)
Sequence of KiSS-1 receptor (Homo sapiens) (Q969F8 whole entry, looked up): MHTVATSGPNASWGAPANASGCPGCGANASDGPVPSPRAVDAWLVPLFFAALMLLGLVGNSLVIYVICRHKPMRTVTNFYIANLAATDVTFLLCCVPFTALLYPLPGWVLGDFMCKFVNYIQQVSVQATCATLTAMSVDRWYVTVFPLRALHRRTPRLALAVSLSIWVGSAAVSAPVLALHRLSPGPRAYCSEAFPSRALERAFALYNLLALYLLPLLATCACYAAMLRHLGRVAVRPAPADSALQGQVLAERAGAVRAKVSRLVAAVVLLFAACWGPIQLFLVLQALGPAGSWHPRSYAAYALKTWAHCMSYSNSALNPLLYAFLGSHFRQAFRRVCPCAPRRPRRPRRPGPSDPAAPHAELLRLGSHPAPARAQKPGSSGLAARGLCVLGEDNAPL
How it was run: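 Triplicate 15-concentration series were applied to dye-loaded human KISS1R HEK293 cells, and agonist-evoked calcium fluorescence was captured for 3 min.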

[5] = G protein-coupled receptor (GPCR) small molecule agonists, calcium flux assay: HEK293 wild type cell line counter screen (AID 1920065)
How it was run: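 Non-specific calcium responders were flagged by adding DMSO-dissolved compounds to dye-loaded cells and reading 480/540 nm fluorescence each second for 3 min; ATP served as positive control.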

[6] = p53 small molecule agonists, cell-based qHTS assay with human liver microsomes (AID 1963577);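 further: p53 response element beta-lactamase reporter cells with liver microsomes plus NADPH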
How it was run: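 Compounds act here after metabolic activation: human liver microsomes and NADPH, both at 0.5 mg/mL final, were co-added to p53RE-bla cells. Incubation ran 16 h at 37 C, followed by LiveBLAzer detection.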

[7] = p53 small molecule agonists, cell-based qHTS assay with rat liver microsomes: qHTS cell viability counter screen (AID 1963580); further: nearly all actives have a fitted effect of over 45% in size
How it was run: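 Counter screen for cytotoxicity under metabolic activation: rat liver microsomes and NADPH, 0.5 mg/mL final each, added with compounds to p53RE-bla HCT-116 cells; 16 h at 37 C, then ATP luminescence read.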

[8] = p53 small molecule agonists, cell-based qHTS assay: qHTS cell viability counter screen (AID 1963581); further: nearly all actives have a fitted effect of over 45% in size
How it was run: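 Multiplexed with the reporter read, a CellTiter-Glo step (30 min, room temperature) gauges ATP-based viability of HCT-116 p53RE-bla cells after 16 h compound incubation at 37 C.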

[9] = p53 small molecule agonists, cell-based qHTS assay (AID 1963582; active means well fitted activation curve with a large enough effect in the signal ratio in the repeat runs, not every such curve was filed as active; the % refers to the signal ratio)
How it was run: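 Beta-lactamase reporter cells (p53RE-bla) treated with compounds for 16 h at 37 C; FRET substrate, 2 h, room temperature; fluorescence intensity.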

[10] = molecular target: 5-hydroxytryptamine receptor 2A (Homo sapiens) (UniProt P28223); test: 5-hydroxytryptamine receptor 2A (HTR2A) small molecule antagonists, cell-based qHTS assay (AID 1963586); further: nearly all actives have a fitted effect of over 45% in size
Sequence of 5-hydroxytryptamine receptor 2A (Homo sapiens) (P28223 whole entry, looked up): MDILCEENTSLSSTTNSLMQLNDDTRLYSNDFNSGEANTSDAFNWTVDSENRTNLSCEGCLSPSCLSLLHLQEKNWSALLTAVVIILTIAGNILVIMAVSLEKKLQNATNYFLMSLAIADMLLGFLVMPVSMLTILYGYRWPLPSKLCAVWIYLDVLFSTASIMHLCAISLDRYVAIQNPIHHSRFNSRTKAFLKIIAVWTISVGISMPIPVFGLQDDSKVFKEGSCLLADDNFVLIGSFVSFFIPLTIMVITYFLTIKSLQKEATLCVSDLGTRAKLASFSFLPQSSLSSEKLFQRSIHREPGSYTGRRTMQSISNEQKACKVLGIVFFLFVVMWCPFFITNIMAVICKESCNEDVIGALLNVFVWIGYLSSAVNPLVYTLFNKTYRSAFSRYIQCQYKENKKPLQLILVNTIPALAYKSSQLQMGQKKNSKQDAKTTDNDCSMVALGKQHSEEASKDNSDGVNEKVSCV
How it was run: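 CHO cells stably expressing human HTR2A were plated for 18 h at 37 C, then loaded with calcium dye for 1 h. Compounds were preincubated 5 min at room temperature before DOI (4 nM solution) was added. Kinetic fluorescence was read for 3 min.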

[11] = molecular target: 5-hydroxytryptamine receptor 2A (Homo sapiens) (UniProt P28223); test: 5-hydroxytryptamine receptor 2A (HTR2A) small molecule agonists, cell-based qHTS assay (AID 1963587); further: nearly all actives have a fitted effect of over 30% in size
How it was run: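 HTR2A-CHO cells, plated 18 h at 37 C/5% CO2, dye-loaded 1 h at 37 C; compounds in DMSO added by pin tool (agonist mode). Intracellular calcium flux read as kinetic fluorescence on FDSS over 2 min at 1 s intervals.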

[12] = molecular target: Muscarinic acetylcholine receptor M1 (Homo sapiens) (UniProt P11229); test: Cholinergic receptor muscarinic 1 (CHRM1) small molecule antagonists, cell-based qHTS assay (AID 1963588); further: nearly all actives have a fitted effect of over 40% in size
Sequence of Muscarinic acetylcholine receptor M1 (Homo sapiens) (P11229 whole entry, looked up): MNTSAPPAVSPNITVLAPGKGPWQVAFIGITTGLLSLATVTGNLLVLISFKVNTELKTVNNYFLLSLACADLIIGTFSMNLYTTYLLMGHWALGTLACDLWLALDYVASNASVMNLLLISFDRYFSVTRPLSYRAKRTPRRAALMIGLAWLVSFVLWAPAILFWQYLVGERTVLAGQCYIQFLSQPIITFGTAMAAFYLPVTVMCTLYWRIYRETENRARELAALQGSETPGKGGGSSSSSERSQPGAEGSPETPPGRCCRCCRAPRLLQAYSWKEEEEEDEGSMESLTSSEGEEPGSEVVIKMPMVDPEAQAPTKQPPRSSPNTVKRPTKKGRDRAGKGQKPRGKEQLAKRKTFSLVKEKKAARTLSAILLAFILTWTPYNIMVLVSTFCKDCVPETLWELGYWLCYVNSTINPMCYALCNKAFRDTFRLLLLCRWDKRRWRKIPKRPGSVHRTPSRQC
How it was run: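 Compounds were tested at 15 concentrations in three independent runs. Dye-loaded CHRM1-CHO cells were exposed 5 min at room temperature before stimulation by acetylcholine added at 50nM. Intracellular calcium was read kinetically on FDSS for 3 min.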

[13] = molecular target: Muscarinic acetylcholine receptor M1 (Homo sapiens) (UniProt P11229); test: Cholinergic receptor muscarinic 1 (CHRM1) small molecule agonists, cell-based qHTS assay (AID 1963589); further: nearly all actives have a fitted effect of over 35% in size
How it was run: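 qHTS, 15-point titration, 3 independent runs: compounds pin-transferred onto dye-loaded CHRM1-CHO cells (human M1), calcium fluorescence followed every second to detect agonism.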

[14] = cAMP Responsive Elements (CRE) small molecule agonists, cell-based qHTS assay (AID 1963590)
How it was run: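 Quantitative HTS for CRE agonists: HEK 293T CRE-bla cells, overnight plating, 3 h compound incubation at 37 C/5% CO2, then 2 h room-temperature LiveBLAzer B/G FRET substrate loading.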

[15] = cAMP Responsive Elements (CRE) small molecule antagonists, cell-based qHTS assay (AID 1963591; active means well fitted inhibition curve with a large enough effect in the signal ratio in the repeat runs, not every such curve was filed as active; the % refers to the signal ratio)
How it was run: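 Fluorescence intensity from cleaved LiveBLAzer B/G substrate (2 h, room temperature) quantified CRE-bla activity in HEK 293T cells exposed 3 h to compound with 0.25 uM final NKH477.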

[16] = molecular target: Beta-2 adrenergic receptor (Homo sapiens) (UniProt P07550); test: Adrenergic beta2 receptor (ADRB2) small molecule antagonists, cell-based qHTS assay (AID 1963592); further: series mostly up to about 92 µM; nearly all actives have a fitted effect of over 50% in size
Sequence of Beta-2 adrenergic receptor (Homo sapiens) (P07550 whole entry, looked up): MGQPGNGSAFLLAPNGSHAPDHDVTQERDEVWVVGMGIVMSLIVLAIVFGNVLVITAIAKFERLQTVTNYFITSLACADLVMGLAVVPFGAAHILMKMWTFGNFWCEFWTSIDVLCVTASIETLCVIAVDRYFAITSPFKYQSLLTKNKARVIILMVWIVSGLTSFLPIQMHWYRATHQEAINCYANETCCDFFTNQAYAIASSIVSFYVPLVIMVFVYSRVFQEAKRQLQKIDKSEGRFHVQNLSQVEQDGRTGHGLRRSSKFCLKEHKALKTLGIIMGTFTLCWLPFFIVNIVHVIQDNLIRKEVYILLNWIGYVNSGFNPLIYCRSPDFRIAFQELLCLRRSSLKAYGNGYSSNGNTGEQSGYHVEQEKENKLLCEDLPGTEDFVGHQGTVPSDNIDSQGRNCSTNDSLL
How it was run: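 Assay format: CHO-ADRB2 cells, 18-20hr seeding at 37C/5% CO2, then compound plus 1nM isoproterenol agonist mix for 0.5hr RT. Homogeneous time-resolved fluorescence cAMP detection after 1hr, expressed as 665/615 nm ratio.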

[17] = molecular target: D(2) dopamine receptor (Homo sapiens) (UniProt P14416); test: Dopamine D2 receptor (DRD2) small molecule antagonists, cell-based qHTS assay (AID 1963595; active means well fitted inhibition curve with a large enough effect in the signal ratio in the repeat runs, with a control signal flat; the % refers to the signal ratio)
Sequence of D(2) dopamine receptor (Homo sapiens) (P14416 whole entry, looked up): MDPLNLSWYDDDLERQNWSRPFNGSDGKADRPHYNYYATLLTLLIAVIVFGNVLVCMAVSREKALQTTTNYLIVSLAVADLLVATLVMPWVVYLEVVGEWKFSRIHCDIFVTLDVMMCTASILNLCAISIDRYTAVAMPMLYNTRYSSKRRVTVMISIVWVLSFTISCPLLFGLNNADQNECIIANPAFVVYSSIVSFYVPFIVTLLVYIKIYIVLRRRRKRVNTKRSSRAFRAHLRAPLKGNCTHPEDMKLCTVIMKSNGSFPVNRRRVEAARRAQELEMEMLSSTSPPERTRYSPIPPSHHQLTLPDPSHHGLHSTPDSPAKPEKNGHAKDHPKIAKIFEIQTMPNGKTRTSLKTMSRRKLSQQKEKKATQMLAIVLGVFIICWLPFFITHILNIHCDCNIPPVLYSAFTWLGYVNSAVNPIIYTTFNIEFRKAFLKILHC
How it was run: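 Stable D2 receptor HEK293 line, 24 h after seeding. Compound preincubated 10 min, then quinpirole (12 nM) with forskolin analogue NKH477 (200 nM), 30 min, room temperature. Detection by time-resolved FRET of cAMP.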

[18] = molecular target: Beta-2 adrenergic receptor (Homo sapiens) (UniProt P07550); test: Adrenergic beta2 receptor (ADRB2) small molecule agonists, cell-based qHTS assay (AID 1963593);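 further: CHO cells stably overexpressing human ADRB2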
How it was run: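 CHO cells stably over-expressing ADRB2 were plated overnight at 37C, then dosed with compounds plus a stimulation mix containing 100uM IBMX and 25uM Ro-20-1724 for 0.5hr at room temperature. cAMP was measured by HTRF competition, 1hr.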

[19] = molecular target: D(2) dopamine receptor (Homo sapiens) (UniProt P14416); test: Dopamine D2 receptor (DRD2) small molecule agonists, cell-based qHTS assay (AID 1963594); further: nearly all actives have a fitted effect of over 35% in size
How it was run: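 HEK293 cells stably expressing DRD2 were cultured 24 h at 37 C, then given Ro20-1724 (0.1 mM final) and compounds for 10 min at room temperature. NKH477 (200nM) was then added for 30 min. cAMP was read by HTRF.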
On the % scale 0 is the no-effect control and ±100 the full control effect.

CC(C)=CC1CC(C)CCO1 (stereo not drawn)
inactive: Potency [1] | Potency [2] | Potency [3] | outcome [4] | outcome [5] | Potency [6] | Potency [7] | Potency [8] | Potency [9] | Potency [10] | Potency [11] | Potency [12] | Potency [13] | Potency [14] | Potency [15] | Potency [16] | Potency [17]

CCC1C(=O)OCC1Cc1cncn1C (stereo not drawn)
inactive: Potency [1] | Potency [2] | Potency [3] | outcome [4] | outcome [5] | Potency [6] | Potency [7] | Potency [8] | Potency [9] | Potency [10] | Potency [11] | Potency [14] | Potency [15] | Potency [16] | Potency [18] | Potency [19] | Potency [17]

O=C(Nc1cccc(C2=NCCN2)c1)Nc1cccc(C2=NCCN2)c1
inactive: activity change, negative = cytotoxicity [1] 19.9% [at 19 µM] | activity, positive = activation [2] -4.28% [at 19 µM] | activity change [3] -0.181% [at 11.8 µM, hits give high values] | activation [4] -0.538% [at 15.8 µM] | activation [5] 2.04% [at 11.8 µM] | activation [6] -0.295% [at 13.5 µM] | activity change, negative = cytotoxicity [7] 0.748% [at 13.5 µM] | activity change, negative = cytotoxicity [8] -8.13% [at 13.5 µM] | activation [9] 1.58% [at 13.5 µM] | activity, negative = inhibition [10] -37.2% [at 12.7 µM] | activation [11] 1.02% [at 15.9 µM] | activity, negative = inhibition [12] -4.67% [at 12.6 µM] | activation [13] -0.0869% [at 15.8 µM] | activation [14] -0.37% [at 19 µM] | activity change, negative = inhibition [15] -6.62% [at 18.9 µM] | Potency [18] | activity change, negative = inhibition [17] -4.58% [at 18.9 µM]

COc1cc2[nH]c(=O)[nH]c(=O)c2cc1OC
inactive: Potency [1] | Potency [2] | Potency [3] | outcome [4] | outcome [5] | Potency [6] | Potency [7] | Potency [8] | Potency [9] | Potency [10] | Potency [11] | Potency [12] | Potency [13] | Potency [15] | Potency [16] | Potency [17]

CC[N+](C)(CC)CCOC(=O)C(O)(c1ccccc1)C1CCCCC1 (stereo not drawn)
inactive: Potency [1] | Potency [2] | Potency [3] | outcome [4] | outcome [5] | Potency [6] | Potency [7] | Potency [8] | Potency [9] | Potency [10] | Potency [11] | Potency [12] | Potency [15] | Potency [16] | Potency [19] | Potency [17]

CN1CCOC(c2ccccc2)c2ccccc2C1 (stereo not drawn)
inactive: Potency [1] | Potency [2] | Potency [3] | outcome [4] | outcome [5] | Potency [6] | Potency [7] | Potency [9] | Potency [10] | Potency [11] | Potency [12] | Potency [13] | Potency [14] | Potency [15] | Potency [16] | Potency [18] | Potency [19] | Potency [17]

NC(=O)c1ncn([C@@H]2O[C@H](CO)[C@@H](O)[C@H]2O)c1N
inactive: Potency [1] | Potency [2] | Potency [3] | outcome [4] | outcome [5] | Potency [6] | Potency [7] | Potency [8] | Potency [9] | Potency [11] | Potency [12] | Potency [13] | Potency [14] | Potency [15] | Potency [16] | Potency [19] | Potency [17]

From PubChem BioAssay (Tox21)
